This note sets out measurements from PubChem BioAssay (NCI).

The panel holds about 83,000 compounds, 20% with a hit somewhere; the sample as a whole holds those more often.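 How to read the values: 0–100, growth inhibition (40 = 60% inhibited); 0, no net growth; -100 to 0, cell death (-40 = 40% of starting cells died; -100 = all dead).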 The source made the active and inactive calls. How the source made its calls: active means growth percent below 10; inactive means the rest.

This test concerns HL-60(TB) leukemia. Put plainly: NCI-60 one-dose screen, 48 h (100 = growth as untreated, 0 = no growth, -100 = all killed). The settings on record: 10 µM unless noted.
Regarding `Cc1cccc([N+](=O)[O-])c1I`, the growth was 143% (inactive). On to `COc1ccc2c(c1)CC[C@@H]1[C@@H]2CC[C@]2(C)c3c(cc(C#N)c4c3sc3ccccc34)C[C@@H]12`, for which the growth is 91.7% (inactive). For `COc1cc(/C=C/C(=O)c2ccc(Nc3ncnc4ccccc34)cc2)cc(OC)c1` the value was 55.5% (inactive). For the compound `CC(=O)c1cccc(O)c1`, the growth is 100% (inactive). For `COc1ccc(/C(C)=C(\c2ccc(Cl)cc2)c2ccc(OCCN3CCCCCC3)cc2)cc1` the value was 25.8% (inactive); for `COc1ccc(Nc2ncccc2/C=C/C(=O)c2cc(OC)c(OC)c(OC)c2)cc1`, -42.4% (active); for `CNC(=O)c1cn(C2CC2)c2cc(N3CCN(C(=O)c4cc(OC)c(OC)c(OC)c4)CC3)c(F)cc2c1=O`, 101% (inactive).

On to `COc1ccc2c(c1)Oc1nc(N)c(C#N)c(N)c1C2Sc1ccc(O)cc1` (stereo not given), for which the growth was 9.8% (active). In the case of `C/C(=N\NC(=S)Nc1ccccc1)c1ccccn1`, the growth was 3.23% (active). For `CCOC(=O)c1cc(C(=O)c2ccc(OC)c(OC)c2)n2c1ccc1ccc3cccnc3c12` the value was 3.73% (active). Next, `CC(C)(C)[Si](C)(C)OC1[C@@H](CNC(N)=O)O[C@@H](n2cnc3c(NC(=O)Nc4ccccc4)ncnc32)[C@H]1O[Si](C)(C)C(C)(C)C` (stereo not given in full): 52% (inactive); `COc1ccc(C2=Nc3c(C)nn(-c4ccccc4)c3NC(c3ccc(Oc4ccnc5cc(Cl)ccc45)c(OC)c3)C2)cc1` (stereo not given): 90.8% (inactive).

In the case of `COc1ccc(-c2nn(C(=O)NCCN(C)C)cc2-c2ccncc2)cc1Cl`, the growth was 10.2% (inactive). Next, `C=CCOC(=O)C1=C(C)NC2=C(C(=O)CC(C)(C)C2)C1c1ccc(OC)cc1` (stereo not given): 80.6% (inactive). Next, `COc1ccc(-c2cc(=O)n(-c3nc4ccccc4[nH]3)[nH]2)cc1OC`: 35.4% (inactive); `O=C(O)CCCC(=O)O`: 99% (inactive); `CCCC(OC(C)=O)c1ccc2c(c1)OCO2` (stereo not given): 98.7% (inactive).

As to `CC(=O)n1c(-c2ccc(Cl)c(Cl)c2)cn(-c2ccc(Cl)cc2)c1=O`, the growth was 64.8% (inactive). For `CCCCCCNc1nc(NCCCCCC)c2[nH]c(NCCCCCC)nc2n1` the value was -60.2% (active); for `COc1cc(-c2c(C#N)c(-c3cccs3)nc3c2c(-c2ccccc2)nn3-c2ccccc2)ccc1O`, 99.3% (inactive); for `c1ccc2c(-c3c4ccsc4cc4[nH]c5ccccc5c34)c[nH]c2c1`, 14.3% (inactive). For `CC(C)N(CCNc1nc(C(Cl)(Cl)Cl)nc2cc(Cl)ccc12)C(C)C` the value was -0.349% (active); for `Nc1cc(N)c2nc(-c3ccccc3)c(NCCc3ccc(Cl)c(Cl)c3)nc2c1`, -10.5% (active); for `Cc1ccccc1NC(=O)CN(C)C`, 87.9% (inactive). Consider `O=C1C(Nc2ccc(Cl)cc2)=C(I)C(=O)c2ncccc21`, for which the growth is -45.8% (active).

On to `CCOC(=O)C1=C(C)NC(=O)NC1c1cccs1` (stereo not given), for which the growth is 60.5% (inactive). Next, `COc1ccc(/C(C#N)=C/c2cccc(OC)c2OC)cc1`: 76.7% (inactive); `CNCCCNc1ccnc2cc(Cl)ccc12`: -25% (active); `CCCCCC(C)c1ccc(O)c(C)c1` (stereo not given): 91.4% (inactive). Next, `CC[C@H](Nc1cc(C)nc(N)n1)c1nc2cccc(NCc3ccc(C(=O)NO)cc3)c2c(=O)n1-c1ccccc1`: 2.35% (active).

Consider `O=C(NCCCNc1nccc(-n2ccc3cccnc32)n1)c1c(F)cccc1F`, for which the growth is 102% (inactive).

As for `C/C=C/C1=CN2C(=O)c3cc(OC4OC(C)C(NC)C(C)(O)C4O)c(C)cc3N=C[C@@H]2C1` (stereo not given in full), the growth is -4.41% (active).

`COC1=CC(c2ccc[nH]2)=N/C1=C\c1[nH]c(C)c(C(=O)CCC(=O)Oc2ccc3c(c2)CCC2C3CC[C@]3(C)C(=O)CC[C@@H]23)c1C` (stereo not given in full): the growth was 79.8% (inactive). As to `O=C1Nc2ccc(F)cc2/C1=C/c1nc(-c2ccc(F)cc2)n2ccccc12`, the growth is 103% (inactive). In the case of `COC(=O)C1C2CC3c4[nH]c5cc(OC)ccc5c4CCN3CC2CC(OC2CCCCO2)C1OC` (stereo not given), the growth was 98.7% (inactive). For `C(=N\Nc1ncc(-c2cc3cc4c(cc3o2)OCO4)s1)/c1ccco1` the value was 16.2% (inactive); for `CN1CCN(c2ccc(-c3cc4c(Nc5ccc(F)c(Cl)c5)ncnn4c3)cc2)CC1`, 1.68% (active).

As to `Fc1ccc(Nc2nc(Nc3ccc(-c4nc5ccccc5[nH]4)cc3)c3cn[nH]c3n2)cc1`, the growth is 91.4% (inactive).

With `Cc1nn(-c2ccccc2)cc1/C=C1\SC(N2CCCCC2)=NC1=O`, the growth was 93% (inactive). Turning to `COc1ccc(NC(=O)/C=C/c2ccc(NC(=O)N3CCCC3)cc2)cn1`, the growth is 102% (inactive).
